# Laboratory results reported in the supplement of paper PMC11417369.
# ± gives the standard deviation of the averaged measurements. In all, about 25,000 sequences were measured (“ln(normalized median fluorescence intensity)”: median about 8.9, highest 2% from about 10 on). For the sample, the highest values were picked, then their nearest neighbours and some sequences at random.
# System: PfAP2-LT AP2 domain (GST-tagged)
# Assay: gcPBM binding intensity (ln(normalized median fluorescence intensity)); higher = stronger DNA binding
# Method in brief: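 Probes on an Agilent 4 × 180k array were primer-extended, double-stranded and 36 bp long, taken from intergenic genomic regions, with negative controls added. GST-tagged P. falciparum DNA-binding domains from E. coli, about 25 μg on average, were applied to the array for 1 h in 1× PBS containing 1% milk, 0.2 mg/ml BSA, 0.5% salmon testes DNA and 0.03% Triton X-100. Binding intensity, obtained after Alexa488 anti-GST antibody detection and a 488 nm scan, is the highest Masliner-normalised natural-log median intensity across replicate spots of either probe orientation.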
row,Sequence,gcPBM binding intensity (ln)
1,AAAAAAAAAAAACACACACACATAGACCTCCAATAG [CACACA_site3562],9.77 ± 0.25
2,AATATAAATAAAAACACACACAATGGTACCTATATA [CACACA_site7688],9.3 ± 0.39
3,AAATATTATGTGGCAAGTACATAAAGAAAATGCTTA [XGTACX_site3356],8.89 ± 0.56
4,AAATTGTCAAAACACGCACACACATATACATAATAA [CACACA_site1743],9.62 ± 0.36
5,TATACACATAGACACACACACATACACGCACATACA [CACACA_site6908],9.99 ± 0.17
6,CACACCACCAACAAAAGTACATACATATATATATAT [XGTACX_site5781],9.65 ± 0.14
7,AAAAAAAAAAGACACACACACAAAAAAAGATATATA [CACACA_site6645],9.9 ± 0.38
8,TAACATGATATATAATGTACATATAAGATATTTATA [XGTACX_site4383],8.79 ± 0.45
9,AAAAAAAATCAAATGGGTACTTATTCTTAATAATAT [XGTACX_site3792],8.61 ± 0.33
10,GGTATACTCAAGTATACACACATATATATATATATA [CACACA_site5746],9.64 ± 0.49
11,TAATTTAGTATCTTTACATGCGGGCATTATGTCATA [TGCATGCA_site167],8.74 ± 0.4
12,AAAAAAAAAAAAAAAACACACATACATACATACATA [CACACA_site6125],9.26 ± 0.41
13,TATAACATAAAACACACACACATACATACACAAAAA [CACACA_site1804],10.1 ± 0.15
14,TAAGTTTGTCAATCAACACACACCTATTTATTATAT [CACACA_site3919],9.11 ± 0.35
15,AAACAAAATGGTAACACACACATATATATATATATA [CACACA_site1939],10.09 ± 0.021
16,AAAATCACAAGACACACACACACAAAAAAAAAAAAA [CACACA_site6791],9.94 ± 0.58
17,ACCAAATCATATATAGCACACAAATTCTTTATTATT [CACACA_site8911],8.94 ± 0.38
18,AAAACACAAAAAAAATGTACACATATATATATATAT [XGTACX_site8509],9.84 ± 0.12
19,AATATACAAATTACAAGTACAAATCAATATTATATG [XGTACX_site7521],8.9 ± 0.42
20,TATGTGCACCCATGTACATGCGGACATATGTTATAT [TGCATGCA_site383],9.04 ± 0.42
21,AAAAAGGATAAACACACACACACACCGATATATATA [CACACA_site8206],10.34 ± 0.099
22,ATATACAATACAAAAACACACACAAAAAAAGAAAAG [CACACA_site8668],9.59 ± 0.4
23,TTTAAACAAGGATCCACACACCCCAAAAAAAAAAGA [CACACA_site680],9.26 ± 0.4
24,CATAAATTAAAACACACACACACAAAAAAAAAAAAA [CACACA_site2262],9.84 ± 0.33

row,Sequence,gcPBM binding intensity (ln)
1,TTTTTTAAAATATGGACACACATATATATATCTGTA [CACACA_site5535],8.88 ± 0.38
2,CAATCAAAGAAACACACACACACCTAAACATAAAAG [CACACA_site2756],10.2 ± 0.33
3,TTCGTCTTTTTTCTCACACACCCTTTTTATTAAAAG [CACACA_site7225],9.05 ± 0.6
4,GTTTATATTAAACAAACACACACATATATATATATA [CACACA_site8749],9.57 ± 0.18
5,CATAAAAATGAACATACACACATATATATATATATA [CACACA_site2498],9.8 ± 0.17
6,TAAATAAATTTATACACACACACACGGATATAAATA [CACACA_site6532],9.82 ± 0.071
7,TATACAGGAATATTTTTACACACTAATAATTATAAA [CACACA_site8477],8.73 ± 0.5
8,TTTTTCAGAAAAGAAACACACATATATATATTTATA [CACACA_site2372],8.56 ± 0.43
9,ATCAAATAATAGCAAACACACAAAAAATAAAAAAAA [CACACA_site4146],9.04 ± 0.47
10,AATAAAGCAATAAATACACACATATATATATATATA [CACACA_site2934],9.955 ± 0.0071
11,CACAGACACGGACACACACACATATATAATATATAT [CACACA_site4495],9.87 ± 0.42
12,AGTATACAGATATATACACACATATATATATATATA [CACACA_site4323],9.935 ± 0.021
13,ATTTTAACTCCCCTTAATCTATTGTATATATATATA [CACACA_negctrl_site208],8.88 ± 0.29
14,CACCCACCCACATACACACACATACACATATATATA [CACACA_site1722],10 ± 0.22
15,TGATAATAAGCATACACACACACACCCAAAAAAAAA [CACACA_site721],10.2 ± 0.25
16,ATTATGGATACATAAACACACATATATATAAAAAAA [CACACA_site4303],9.04 ± 0.43
17,AATACATATAATACAACACACAAGTAATATAAACCT [CACACA_site3597],9.34 ± 0.29
18,AAAACACCCAAACACACACACACATATATATATATA [CACACA_site9119],10.2 ± 0.35
19,ATATATATATATATATGTACACACATCAATCATATT [XGTACX_site4005],9.96 ± 0.33
20,TGGAGATTTTTAAAGACACACAGGTAAGAATAATAA [CACACA_site1582],8.77 ± 0.47
21,CACATACAGACATACACACATACACATATACGCATA [CACACA_site1745],9.61 ± 0.36
22,TGAAGCAAAAACAAAACACACATATAAATAAATAAA [CACACA_site3925],9.15 ± 0.52
23,AAAAAAAAAAAACACACACACACAAATATATAAAAA [CACACA_site1171],9.77 ± 0.31
